Results from PubChem BioAssay (NCI).
The panel holds about 79,000 compounds, 15% with a hit somewhere; the sample as a whole holds those more often. Activity calls are given as the source filed them. No stated cut-off is given here; in the data, active means growth inhibition above about 70%; inactive means the rest.

Columns and labels:
[1] = NCI Yeast Anticancer Drug Screen. Data for the rad52 strain (AID 147);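 further: 0% = growth of vehicle-treated control cultures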; details: S. cerevisiae rad52 mutant growth inhibition, hits give high values
How it was run: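 Here a repair-compromised yeast strain receives each compound; its growth is then quantified and normalised to vehicle-only controls.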

[2] = NCI Yeast Anticancer Drug Screen. Data for the rad50EPP+ strain (AID 151);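 further: 0% = growth of vehicle-treated control cultures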; details: S. cerevisiae rad50 mutant strain, hits give high values
How it was run: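 Read-out is yeast growth inhibition relative to vehicle; cells used were the rad50EPP+ strain.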

[3] = NCI Yeast Anticancer Drug Screen. Data for the mgt1 strain (AID 153); details: S. cerevisiae mgt1 mutant growth inhibition, hits give high values
How it was run: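 Measured: inhibition of mgt1 yeast growth by compound, normalized to vehicle-treated cultures.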

[4] = NCI Yeast Anticancer Drug Screen. Data for the rad50 strain (AID 155);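 further: 0% = growth of vehicle-only cultures of the same strain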; details: S. cerevisiae rad50 strain growth inhibition, hits give high values
How it was run: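 Compounds were tested on a yeast strain with an engineered DNA damage repair alteration; the reported value is growth inhibition normalised to vehicle treatment.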

[5] = NCI Yeast Anticancer Drug Screen. Data for the mec2-1 strain (AID 157); details: S. cerevisiae mec2-1 strain, hits give high values
How it was run: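 Using mec2-1 yeast: add compound, measure growth, express inhibition versus vehicle-treated cultures.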

[6] = NCI Yeast Anticancer Drug Screen. Data for the rad14 strain (AID 159);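 further: 0% = growth of vehicle-treated control cultures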; details: S. cerevisiae rad14 strain growth inhibition, hits give high values
How it was run: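 Compound-treated yeast with a defined DNA-repair lesion; growth inhibition normalised to vehicle-treated cultures.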

[7] = NCI Yeast Anticancer Drug Screen. Data for the sgs1 mgt1 strain (AID 161);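 further: 0% = growth of cultures given vehicle only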; details: S. cerevisiae sgs1 mgt1 strain, hits give high values
How it was run: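 Percent growth inhibition was derived by comparing compound-exposed mutant yeast with vehicle-exposed cultures. The strain carries alterations in DNA damage repair.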

[8] = NCI Yeast Anticancer Drug Screen. Data for the CLN2oe strain (AID 163);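 further: 0% = growth of vehicle-only control cultures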; details: S. cerevisiae CLN2oe strain, hits give high values
How it was run: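 Whole-cell yeast growth assay. A strain engineered for altered cell-cycle control received compound, and inhibition relative to vehicle-treated cultures was recorded.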

[9] = NCI Yeast Anticancer Drug Screen. Data for the bub3 strain (AID 167); details: S. cerevisiae bub3 mutant strain, hits give high values
How it was run: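 Growth of a checkpoint-deficient yeast mutant is measured after compound exposure. Values represent inhibition relative to vehicle.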

[10] = NCI Yeast Anticancer Drug Screen. Data for the wt2 strain (AID 169);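 further: 0% = growth of vehicle-treated yeast cultures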; details: S. cerevisiae wt2 strain growth inhibition, hits give high values
How it was run: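 Treated yeast vs. vehicle-treated yeast: growth inhibition determined.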

[11] = NCI Yeast Anticancer Drug Screen. Data for the mlh1 strain (AID 171);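 further: 0% = growth of vehicle-treated control cultures of the same strain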; details: S. cerevisiae mlh1 strain growth inhibition, hits give high values
How it was run: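 A yeast strain with a defined genetic lesion serves as the test organism. Cultures receive compound or vehicle, and growth is measured.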

[12] = NCI Yeast Anticancer Drug Screen. Data for the sgs1 strain (AID 173);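 further: 0% = growth of vehicle-only control cultures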; details: S. cerevisiae sgs1 mutant, hits give high values
How it was run: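 A genetically defined yeast mutant is incubated with the test compound, and its growth is compared to that of the same strain given vehicle.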

[13] = NCI Yeast Anticancer Drug Screen. Data for the mlh1 rad18 strain (AID 175); details: S. cerevisiae mlh1 rad18 strain growth inhibition, hits give high values
How it was run: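 Steps: expose repair-defective yeast to compound; measure growth; express inhibition against vehicle-treated controls.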

[14] = NCI Yeast Anticancer Drug Screen. Data for the rad18 strain (AID 177); details: S. cerevisiae rad18 mutant growth inhibition, hits give high values
How it was run: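 Measured value is growth inhibition of a yeast strain bearing a DNA repair alteration, referenced to vehicle-treated cells.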

[15] = NCI Yeast Anticancer Drug Screen. Data for the wt1 strain (AID 149);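 further: 0% = growth of vehicle-treated wt1 cultures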; details: S. cerevisiae wt1 strain (SPY 50644) growth inhibition, hits give high values
How it was run: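 Readout: yeast growth inhibition, normalised to vehicle controls, in the wt1 strain exposed to test compounds.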

[16] = NCI Yeast Anticancer Drug Screen. Data for the cln2 rad14 strain (AID 165);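 further: 0% = growth equal to vehicle treated cultures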; details: S. cerevisiae cln2 rad14 strain, hits give high values
How it was run: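 Yeast strain cln2 rad14, bearing defects in cell cycle control and DNA repair, serves as the test system; values reflect growth inhibition compared with vehicle.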

[17] = at 5.0 µM (retest, dose inferred, filed as 0.5)
[18] = at 50.0 µM (retest, dose inferred, filed as 5.0)

Measured: growth inhibition

Nc1n[n+]([O-])c2ccc(Cl)cc2[n+]1[O-]
active: [1]; at 3.7 µM 80% | [1]; at 11.0 µM 91% | [1]; at 33.0 µM 94% | [1]; at 100.0 µM 96% | [2]; at 3.7 µM 77% | [2]; at 11.0 µM 88% | [2]; at 33.0 µM 91% | [2]; at 100.0 µM 94% | [3]; at 33.0 µM 80% | [3]; at 100.0 µM 95% | [4]; at 3.7 µM 79% | [4]; at 11.0 µM 88% | [4]; at 33.0 µM 92% | [4]; [18] 95% | [4]; at 50.0 µM 96.8% | [4]; at 100.0 µM 94% | [5]; at 33.0 µM 83% | [5]; [18] 91% | [5]; at 50.0 µM 78% | [5]; at 100.0 µM 93% | [6]; at 11.0 µM 71% | [6]; at 33.0 µM 89% | [6]; at 100.0 µM 96% | [7]; [18] 91% | [7]; at 50.0 µM 93.2% | [8]; at 33.0 µM 84% | [8]; at 100.0 µM 95% | [9]; at 33.0 µM 81% | [9]; [18] 93% | [9]; at 50.0 µM 82.8% | [9]; at 100.0 µM 90% | [10]; at 33.0 µM 85% | [10]; at 100.0 µM 95% | [11]; at 11.0 µM 70% | [11]; at 33.0 µM 93% | [11]; at 100.0 µM 96% | [12]; at 11.0 µM 78% | [12]; at 33.0 µM 91% | [12]; at 100.0 µM 95% | [13]; [18] 97% | [13]; at 50.0 µM 94.7% | [14]; at 3.7 µM 87% | [14]; at 11.0 µM 93% | [14]; at 33.0 µM 95% | [14]; at 100.0 µM 95%
inactive: [1]; at 1.2 µM 49% | [2]; at 1.2 µM 53% | [3]; at 1.2 µM 1% | [3]; at 3.7 µM 27% | [3]; at 11.0 µM 36% | [4]; at 1.2 µM 60% | [4]; [17] 65% | [5]; at 1.2 µM 9% | [5]; at 3.7 µM 22% | [5]; [17] 15% | [5]; at 11.0 µM 57% | [6]; at 1.2 µM 12% | [6]; at 3.7 µM 32% | [7]; [17] 48% | [8]; at 1.2 µM 6% | [8]; at 3.7 µM 32% | [8]; at 11.0 µM 55% | [9]; at 1.2 µM 0% | [9]; at 3.7 µM 15% | [9]; [17] 24% | [9]; at 11.0 µM 44% | [10]; at 1.2 µM 8% | [10]; at 3.7 µM 30% | [10]; at 11.0 µM 57% | [11]; at 1.2 µM 15% | [11]; at 3.7 µM 38% | [12]; at 1.2 µM 18% | [12]; at 3.7 µM 55% | [13]; [17] 50% | [14]; at 1.2 µM 66%

COC(=O)NC1C(C)OC(OC2C/C=C(/C)C3C=CC4C(OC5CC(OC6CC(O)C(OC7CC(O)C(OC)C(C)O7)C(C)O6)C(O)C(C)O5)C(C)CC(C)C4C3(C)/C(O)=C3\C(=O)OC4(CC(C)C(CO)=CC4/C=C\2C)C3=O)CC1(C)[N+](=O)[O-] (stereo not drawn)
inactive: [15]; at 1.2 µM 10% | [15]; at 3.7 µM 22% | [15]; at 11.0 µM 20% | [15]; at 33.0 µM 22% | [15]; at 100.0 µM 10% | [2]; at 1.2 µM 10% | [2]; at 3.7 µM 8% | [2]; at 11.0 µM 11% | [2]; at 33.0 µM 5% | [2]; at 100.0 µM 11% | [3]; at 1.2 µM -7% | [3]; at 3.7 µM 2% | [3]; at 11.0 µM -1% | [3]; at 33.0 µM 8% | [3]; at 100.0 µM 7% | [4]; at 1.2 µM 5% | [4]; at 3.7 µM 16% | [4]; [17] 23% | [4]; at 11.0 µM 22% | [4]; at 33.0 µM 21% | [4]; [18] 40% | [4]; at 50.0 µM 5.7% | [4]; at 100.0 µM 16% | [5]; at 1.2 µM 2% | [5]; at 3.7 µM -5% | [5]; [17] 9% | [5]; at 11.0 µM -4% | [5]; at 33.0 µM 5% | [5]; [18] 34% | [5]; at 50.0 µM -7.4% | [5]; at 100.0 µM -3% | [6]; at 1.2 µM 13% | [6]; at 3.7 µM 19% | [6]; at 11.0 µM 14% | [6]; at 33.0 µM 16% | [6]; at 100.0 µM 13% | [7]; [17] 13% | [7]; [18] 27% | [7]; at 50.0 µM 9.1% | [8]; at 1.2 µM 27% | [8]; at 3.7 µM 15% | [8]; at 11.0 µM 20% | [8]; at 33.0 µM 18% | [8]; at 100.0 µM 28% | [16]; [17] 44% | [16]; [18] 33% | [16]; at 50.0 µM 14.8% | [9]; at 1.2 µM 22% | [9]; at 3.7 µM 19% | [9]; [17] 34% | [9]; at 11.0 µM 13% | [9]; at 33.0 µM 9% | [9]; [18] 26% | [9]; at 50.0 µM 10.7% | [9]; at 100.0 µM 9% | [10]; at 1.2 µM -42% | [10]; at 3.7 µM -37% | [10]; at 11.0 µM -47% | [10]; at 33.0 µM -30% | [10]; at 100.0 µM -21% | [11]; at 1.2 µM -4% | [11]; at 3.7 µM 5% | [11]; at 11.0 µM 3% | [11]; at 33.0 µM 3% | [11]; at 100.0 µM -2% | [12]; at 1.2 µM 0% | [12]; at 3.7 µM -8% | [12]; at 11.0 µM -15% | [12]; at 33.0 µM -13% | [12]; at 100.0 µM -10% | [13]; [17] 27% | [13]; [18] 65% | [13]; at 50.0 µM 10.6% | [14]; at 1.2 µM 1% | [14]; at 3.7 µM 17% | [14]; at 11.0 µM 14% | [14]; at 33.0 µM 14% | [14]; at 100.0 µM 13%
